In PubChem BioAssay (EPA / NIEHS):
Activity calls are given as the source filed them. Rule for the calls: active = hit-call score of the fitted dose curve at least 0.9, where 1 is the maximum; inactive = score below 0.9.

What was measured:
Conditions in all cases: mRNA level, 48 h; actives raise or lower the signal
[1] = read-out: Apoptosis regulator Bcl-2 (Homo sapiens) (UniProt P10415); test: LTEA_HepaRG_BCL2: Life Technologies and Expression Analysis (LTEA) Assay for Bcl-2 gene using HepaRG (AID 2283475)
Procedure, shortened: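 Differentiated HepaRG cells in serum-free induction medium were exposed for 48 h to eight half-log concentrations up to 100 uM in 0.5% DMSO, in duplicate. BCL2 mRNA was quantified by TaqMan qRT-PCR normalised to ACTB, GAPDH and POLR2A, with bidirectional fitting versus DMSO.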

[2] = read-out: Bcl-2 (BID) gene, BID (gene 637); test: LTEA_HepaRG_BID: Life Technologies and Expression Analysis (LTEA) Assay for Bcl-2 (BID) gene using HepaRG (AID 2283476)
Procedure, shortened: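 Differentiated HepaRG cells in serum-free induction medium were exposed in duplicate for 48 h to eight half-log concentrations up to 100 uM in 0.5% DMSO. BID mRNA was quantified by qRT-PCR, normalized to ACTB, GAPDH and POLR2A.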

Caspase-3 (Homo sapiens) = Caspase-3 (Homo sapiens) (UniProt P42574); test: LTEA_HepaRG_CASP3: Life Technologies and Expression Analysis (LTEA) Assay for cysteine-aspartic acid protease (CASP3) using HepaRG (AID 2283477)
Sequence of Caspase-3 (Homo sapiens) (P42574 whole entry, looked up): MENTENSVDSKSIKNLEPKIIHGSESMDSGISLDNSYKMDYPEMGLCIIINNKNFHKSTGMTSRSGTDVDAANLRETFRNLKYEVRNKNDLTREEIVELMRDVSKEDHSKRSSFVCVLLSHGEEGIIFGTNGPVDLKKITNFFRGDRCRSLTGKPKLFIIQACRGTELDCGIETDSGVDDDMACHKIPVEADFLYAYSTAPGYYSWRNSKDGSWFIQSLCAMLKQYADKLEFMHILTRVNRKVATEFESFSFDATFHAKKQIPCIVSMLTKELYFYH
Procedure, shortened: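 Read-out is CASP3 mRNA level by TaqMan qRT-PCR in human HepaRG cells after 48 h chemical exposure. Eight half-log concentrations topping at 100 uM were tested in 0.5% DMSO; gain or loss was fitted relative to DMSO.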

[3] = read-out: Cytochrome P450 (CYP1A2), CYP1A2 (gene 1544); test: LTEA_HepaRG_CYP1A2: Life Technologies and Expression Analysis (LTEA) Assay for Cytochrome P450 (CYP1A2) using HepaRG (AID 2283479)
Procedure, shortened: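 CYP1A2 transcript induction or loss, quantified by Fluidigm qRT-PCR against three housekeeping genes, was fitted bidirectionally against 0.5% DMSO controls. Human HepaRG cells received eight half-log concentrations from 100 uM over 48 h.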

[4] = read-out: cysteine-aspartic acid protease (CASP8), CASP8 (gene 841); test: LTEA_HepaRG_CASP8: Life Technologies and Expression Analysis (LTEA) Assay for cysteine-aspartic acid protease (CASP8) using HepaRG (AID 2283480)
Procedure, shortened: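 HepaRG, 48 h exposure, duplicate wells; 8 conc, half-log from 100 uM, 0.5% DMSO. Serum-free induction medium. CASP8 mRNA by TaqMan qRT-PCR, norm. ACTB/GAPDH/POLR2A; gain/loss fitted vs DMSO.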

[5] = read-out: Cytochrome P450 (CYP2B6), CYP2B6 (gene 1555); test: LTEA_HepaRG_CYP2B6: Life Technologies and Expression Analysis (LTEA) Assay for Cytochrome P450 (CYP2B6) using HepaRG (AID 2283481)
Procedure, shortened: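 HepaRG cells plated 48 h, switched to serum-free induction medium, then dosed 48 h (8 points, half-log from 100 uM, 0.5% DMSO). RNA isolated; CYP2B6 expression measured by qRT-PCR; gain or loss fitted relative to DMSO.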

[6] = read-out: Cytochrome P450 2C19 (Homo sapiens) (UniProt P33261); test: LTEA_HepaRG_CYP2C19: Life Technologies and Expression Analysis (LTEA) Assay for CYP2C19 using HepaRG (AID 2283482)
Procedure, shortened: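 Transcript levels of CYP2C19 were quantified by qRT-PCR after HepaRG cells were treated for 48 hours with test chemicals up to 100 uM (eight half-log concentrations, 0.5% DMSO vehicle). Gain or loss of signal was fitted relative to DMSO.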

CYP2C8 (gene 1558) = test: LTEA_HepaRG_CYP2C8: Life Technologies and Expression Analysis (LTEA) Assay for CYP2C8 using HepaRG (AID 2283483)
Procedure, shortened: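 CYP2C8 mRNA induction or loss, by qRT-PCR normalized to ACTB/GAPDH/POLR2A, is read in HepaRG cells after 48 h treatment. Concentrations run from 100 uM down in half-log dilutions, with 0.5% DMSO as vehicle and baseline.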

CYP2C9 (gene 1559) = test: LTEA_HepaRG_CYP2C9: Life Technologies and Expression Analysis (LTEA) Assay for CYP2C9 using HepaRG (AID 2283484)
Procedure, shortened: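 Cells plated 48 h, switched to serum-free induction medium, then treated in duplicate for 48 h at eight concentrations (max 100 uM, 0.5% DMSO). RNA then analysed by qRT-PCR for CYP2C9; curves fitted in both directions relative to DMSO.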

[7] = read-out: Cytochrome P450 (CYP24A1), CYP24A1 (gene 1591); test: LTEA_HepaRG_CYP24A1: Life Technologies and Expression Analysis (LTEA) Assay for Cytochrome P450 (CYP24A1) using HepaRG (AID 2283478)
Procedure, shortened: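 HepaRG, 48 h chemical exposure, 8-pt half-log CRC from 100 uM, 0.5% DMSO vehicle, duplicates. Endpoint: CYP24A1 mRNA by Fluidigm TaqMan qRT-PCR, normalized ACTB/GAPDH/POLR2A; gain/loss fit vs DMSO.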

Measured: AC50

Sequence of Cytochrome P450 2C19 (Homo sapiens) (P33261 whole entry, looked up): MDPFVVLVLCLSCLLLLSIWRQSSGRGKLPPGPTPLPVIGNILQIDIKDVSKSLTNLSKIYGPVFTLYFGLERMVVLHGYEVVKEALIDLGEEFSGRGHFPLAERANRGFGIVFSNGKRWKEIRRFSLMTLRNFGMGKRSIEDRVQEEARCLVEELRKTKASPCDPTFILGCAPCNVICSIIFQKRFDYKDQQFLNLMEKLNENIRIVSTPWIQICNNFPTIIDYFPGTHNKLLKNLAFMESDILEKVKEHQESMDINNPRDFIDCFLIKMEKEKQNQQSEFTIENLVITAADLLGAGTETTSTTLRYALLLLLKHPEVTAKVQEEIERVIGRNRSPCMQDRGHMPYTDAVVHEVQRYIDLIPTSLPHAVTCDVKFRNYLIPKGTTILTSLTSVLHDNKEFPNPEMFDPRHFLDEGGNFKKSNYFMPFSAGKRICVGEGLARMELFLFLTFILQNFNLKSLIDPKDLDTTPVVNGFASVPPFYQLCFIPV
Sequence of Apoptosis regulator Bcl-2 (Homo sapiens) (P10415 whole entry, looked up): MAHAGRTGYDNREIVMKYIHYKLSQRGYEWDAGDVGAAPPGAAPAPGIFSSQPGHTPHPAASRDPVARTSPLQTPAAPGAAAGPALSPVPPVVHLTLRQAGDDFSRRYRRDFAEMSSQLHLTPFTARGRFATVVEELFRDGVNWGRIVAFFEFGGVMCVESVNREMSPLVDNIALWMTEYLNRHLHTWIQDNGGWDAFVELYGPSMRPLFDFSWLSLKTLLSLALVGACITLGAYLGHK

O=S(=O)(O)C(F)(F)C(F)(F)C(F)(F)C(F)(F)F
active: [5] 52.5 µM
not listed: [7]
inactive: all other assays above

Clc1ccc(C(Cl)(Cl)Cl)cc1
not listed: CYP2C8 (gene 1558) | [7]
inactive: all other assays above

Oc1c(Cl)c(Cl)c(Cl)c(Cl)c1Cl
active: [2] 4.97 µM | [3] 3.83 µM | [4] 6.64 µM | [5] 3.43 µM | [6] 4.27 µM | CYP2C8 (gene 1558) 4.44 µM | CYP2C9 (gene 1559) 3.08 µM
inactive: [1]

ClC1=C(Cl)[C@]2(Cl)[C@@H]3[C@@H]4C[C@@H]([C@H]5O[C@@H]45)[C@@H]3[C@@]1(Cl)C2(Cl)Cl
active: [1] 50 µM | [5] 1.58 µM | [6] 12.3 µM
not listed: Caspase-3 (Homo sapiens) | CYP2C8 (gene 1558)
inactive: all other assays above

O=C(NC(=O)c1cc(F)c(F)cc1Cl)Nc1cc(F)ccc1N1CCC(C(=O)O)CC1
not listed: Caspase-3 (Homo sapiens) | CYP2C8 (gene 1558) | [7]
inactive: all other assays above

Cc1cccc(C)c1N
active: [5] 19.3 µM
not listed: Caspase-3 (Homo sapiens) | CYP2C8 (gene 1558) | [7]
inactive: all other assays above

CCCCCCOC(=O)c1ccccc1C(=O)OCCCCCC
active: [3] 50 µM
not listed: Caspase-3 (Homo sapiens) | CYP2C8 (gene 1558) | [7]
inactive: all other assays above

CC(C)(O)C(=O)Nc1ccc([N+](=O)[O-])c(C(F)(F)F)c1
inactive: [1] | [6] | CYP2C9 (gene 1559)
active: [2] 0.0296 µM | [3] 0.0406 µM | [4] 0.0142 µM | [5] 44.3 µM

CC1=C2C[C@H]3[C@@H](CC=C4C[C@@H](O)CC[C@@]43C)[C@@H]2CC[C@]12O[C@@H]1C[C@H](C)CN[C@H]1[C@H]2C
not listed: Caspase-3 (Homo sapiens) | CYP2C8 (gene 1558) | [7]
inactive: all other assays above

COc1ccc(O)c(C(C)(C)C)c1
not listed: Caspase-3 (Homo sapiens) | CYP2C8 (gene 1558) | [7]
inactive: all other assays above

CCSC(=O)N(CC)C1CCCCC1
active: [5] 32.9 µM
not listed: Caspase-3 (Homo sapiens) | CYP2C8 (gene 1558) | [7]
inactive: all other assays above

CCNc1nc(NC(C)C)nc(SC)n1
active: [5] 1.11 µM | [6] 2.45 µM
not listed: Caspase-3 (Homo sapiens) | [7]
inactive: all other assays above

CCCCCCCCOC(=O)c1ccccc1C(=O)OCCCCCCCC
active: [5] 16.3 µM
not listed: Caspase-3 (Homo sapiens) | CYP2C8 (gene 1558)
inactive: all other assays above

Cc1ccccc1O
active: [5] 24.4 µM
not listed: Caspase-3 (Homo sapiens) | CYP2C8 (gene 1558)
inactive: all other assays above

O=NN(c1ccccc1)c1ccccc1
inactive: [1] | [4]
active: [2] 78.2 µM | [3] 50 µM | [5] 10.6 µM | [6] 7.3 µM | CYP2C9 (gene 1559) 0.273 µM

CCC(C)(CC)c1cc(NC(=O)c2c(OC)cccc2OC)on1
active: [3] 10.3 µM | [5] 3.2 µM | [6] 2.36 µM
not listed: Caspase-3 (Homo sapiens) | CYP2C8 (gene 1558)
inactive: all other assays above

Clc1ccc(Cl)cc1
not listed: Caspase-3 (Homo sapiens) | CYP2C8 (gene 1558)
inactive: all other assays above

CCOCCOC(C)=O
active: [5] 20.3 µM
not listed: Caspase-3 (Homo sapiens) | CYP2C8 (gene 1558) | [7]
inactive: all other assays above

CO/C=C(/C(=O)OC)c1ccccc1COc1cccc(C(F)(F)F)n1
active: [1] 9.33 µM | [3] 7.53 µM | [5] 7.13 µM | [6] 8.79 µM | CYP2C9 (gene 1559) 8.81 µM
inactive: [2] | [7] | [4]

c1cc2ccc3cccc4ccc(c1)c2c34
active: [3] 50 µM | [5] 6.95 µM | [6] 4.34 µM | CYP2C8 (gene 1558) 4.67 µM
inactive: [1] | [2] | [4] | CYP2C9 (gene 1559)

Clc1ccc(C(c2ccccc2Cl)C(Cl)(Cl)Cl)cc1 (centres undefined)
active: [5] 0.213 µM | [6] 1.76 µM
not listed: Caspase-3 (Homo sapiens) | CYP2C8 (gene 1558)
inactive: all other assays above

CC(c1ccc(O)cc1)(c1ccc(O)cc1)c1ccc(O)cc1
active: [2] 3.86 µM | [3] 21.8 µM | [5] 31.3 µM | [6] 29 µM | CYP2C9 (gene 1559) 50 µM
inactive: [1] | [4] | CYP2C8 (gene 1558)

O=C(O)C(F)(F)C(F)(F)C(F)(F)C(F)(F)C(F)(F)C(F)(F)C(F)(F)C(F)(F)F
inactive: [2] | [4]
active: [1] 73.6 µM | [3] 83.6 µM | [5] 82.4 µM | [6] 87.1 µM | CYP2C8 (gene 1558) 80 µM | CYP2C9 (gene 1559) 80.5 µM

Cc1ccccc1CO[C@@H]1C[C@@]2(C(C)C)CC[C@]1(C)O2
active: [3] 76.3 µM | [5] 15.9 µM | [6] 32.5 µM
inactive: [1] | [2] | [4] | CYP2C9 (gene 1559)

C[C@]12CCC(=O)C=C1CC[C@@H]1[C@@H]2CC[C@@]2(C)[C@H]1CC[C@]2(C)O
inactive: [4] | CYP2C9 (gene 1559)
active: [1] 10.9 µM | [2] 45.8 µM | [3] 45.8 µM | [5] 10.8 µM | [6] 0.207 µM

Oc1ccc(Cl)cc1Cl
active: [2] 12.2 µM
not listed: Caspase-3 (Homo sapiens) | CYP2C8 (gene 1558) | [7]
inactive: all other assays above

CC(C)(c1ccccc1)c1ccc(O)cc1
inactive: [1] | [2] | [4] | [6] | CYP2C9 (gene 1559)
active: [3] 75.5 µM | [5] 11.8 µM

CCOP(=S)(OCC)SCSC(C)(C)C
not listed: Caspase-3 (Homo sapiens) | [7]
inactive: all other assays above

CCC(C)c1cc([N+](=O)[O-])cc([N+](=O)[O-])c1O (centres undefined)
active: [1] 12.3 µM | [2] 2.42 µM | [3] 2.66 µM | [4] 4 µM | [5] 1.32 µM | [6] 2.12 µM | CYP2C9 (gene 1559) 1.71 µM
inactive: [7]

C=CC(=O)NCNC(=O)C=C
not listed: Caspase-3 (Homo sapiens) | CYP2C8 (gene 1558)
inactive: all other assays above

ClC1=C(Cl)[C@]2(Cl)[C@@H]3[C@@H](Cl)[C@H]4O[C@H]4[C@@H]3C1(Cl)C2(Cl)Cl
active: [5] 0.526 µM | [6] 1.21 µM
not listed: Caspase-3 (Homo sapiens) | [7]
inactive: all other assays above

O=S(=O)(O)C(F)(F)C(F)(F)C(F)(F)C(F)(F)C(F)(F)C(F)(F)F
active: [5] 24.6 µM | [6] 32 µM | CYP2C9 (gene 1559) 6.28 µM
not listed: Caspase-3 (Homo sapiens) | CYP2C8 (gene 1558)
inactive: all other assays above

CN(C)c1nc(=O)n(C2CCCCC2)c(=O)n1C
active: [5] 33.6 µM
not listed: Caspase-3 (Homo sapiens) | [7]
inactive: all other assays above

CCC(C)(c1ccc(O)cc1)c1ccc(O)cc1
active: [3] 89.2 µM
not listed: Caspase-3 (Homo sapiens) | CYP2C8 (gene 1558) | [7]
inactive: all other assays above
